In PubChem BioAssay (Tox21):
Unmarked numbers belong to inactive results. Records with an inconclusive call do not appear. A call without a number means that no potency is given here. Calls of active or inactive are those of the source. Unless noted, the call rests on the fitted dose curve; in most records, active means well fitted curve in the direction sought with a large enough effect in the repeat runs; inconclusive means weak or mixed curves; inactive means flat fitted curve, though single readings scatter.

Experiments:
[1] = qHTS assay to test for compound auto fluorescence at 535 nm (green) in HEK293 cells (AID 720680)
[2] = qHTS assay to test for compound auto fluorescence at 460 nm (blue) in HEK293 cell free culture (AID 720681)
Procedure, shortened: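 Blue fluorescence (Ex 405/Em 460 nm, triamterene-equivalent) was read immediately after pin transfer of compound or DMSO into medium (DMEM, 10% FBS) without cells.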

[3] = qHTS assay to test for compound auto fluorescence at 535 nm (green) in HEK293 cell free culture (AID 720682)
Procedure, shortened: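 Each library compound, or DMSO control, is added by pintool to medium alone, comprising DMEM and 10% FBS. Emission at 535 nm following 485 nm excitation is quantified against fluorescein.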

[4] = qHTS assay to test for compound auto fluorescence at 590 nm (red) in HEK293 cell free culture (AID 720683)
Procedure, shortened: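 Red-channel autofluorescence of compounds in culture medium (DMEM, 10% FBS), no cells, measured at 540/590 nm. Rose Bengal sodium is the reference fluorophore for equivalence.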

[5] = qHTS assay to test for compound auto fluorescence at 590 nm (red) in HepG2 cell free culture (AID 720684)
Procedure, shortened: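 Steps: dispense MEM/10% FBS medium, no cells; pin compound or DMSO vehicle; read red channel, Ex/Em 540/590 nm. Output given as Rose Bengal sodium equivalents.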

[6] = qHTS assay to test for compound auto fluorescence at 460 nm (blue) in HepG2 cell free culture (AID 720685)
Procedure, shortened: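 Compound (23 nL) or DMSO pinned into cell-free MEM with 10% FBS; blue fluorescence read at 405/460 nm excitation/emission, expressed as auto-fluorescence equivalency to triamterene.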

[7] = qHTS assay to test for compound auto fluorescence at 535 nm (green) in HepG2 cell free culture (AID 720686)
[8] = qHTS assay to test for compound auto fluorescence at 460 nm (blue) in HepG2 cells (AID 720687)
Procedure, shortened: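 Blue-channel autofluorescence (Ex/Em 405/460 nm, triamterene-equivalent) was measured after 1 hr compound exposure at 37 C, 5% CO2. Cells were HepG2, plated overnight at 37 C in MEM plus 10% FBS.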

[9] = target: Glucocorticoid receptor (Homo sapiens) (UniProt P04150); assay: qHTS assay to identify small molecule agonists of the glucocorticoid receptor (GR) signaling pathway (AID 720691; active means well fitted activation curve with a large enough effect in the signal ratio in the repeat runs, not every such curve was filed as active; the % refers to the signal ratio)
Glucocorticoid receptor (Homo sapiens), sequence (P04150 whole entry, looked up): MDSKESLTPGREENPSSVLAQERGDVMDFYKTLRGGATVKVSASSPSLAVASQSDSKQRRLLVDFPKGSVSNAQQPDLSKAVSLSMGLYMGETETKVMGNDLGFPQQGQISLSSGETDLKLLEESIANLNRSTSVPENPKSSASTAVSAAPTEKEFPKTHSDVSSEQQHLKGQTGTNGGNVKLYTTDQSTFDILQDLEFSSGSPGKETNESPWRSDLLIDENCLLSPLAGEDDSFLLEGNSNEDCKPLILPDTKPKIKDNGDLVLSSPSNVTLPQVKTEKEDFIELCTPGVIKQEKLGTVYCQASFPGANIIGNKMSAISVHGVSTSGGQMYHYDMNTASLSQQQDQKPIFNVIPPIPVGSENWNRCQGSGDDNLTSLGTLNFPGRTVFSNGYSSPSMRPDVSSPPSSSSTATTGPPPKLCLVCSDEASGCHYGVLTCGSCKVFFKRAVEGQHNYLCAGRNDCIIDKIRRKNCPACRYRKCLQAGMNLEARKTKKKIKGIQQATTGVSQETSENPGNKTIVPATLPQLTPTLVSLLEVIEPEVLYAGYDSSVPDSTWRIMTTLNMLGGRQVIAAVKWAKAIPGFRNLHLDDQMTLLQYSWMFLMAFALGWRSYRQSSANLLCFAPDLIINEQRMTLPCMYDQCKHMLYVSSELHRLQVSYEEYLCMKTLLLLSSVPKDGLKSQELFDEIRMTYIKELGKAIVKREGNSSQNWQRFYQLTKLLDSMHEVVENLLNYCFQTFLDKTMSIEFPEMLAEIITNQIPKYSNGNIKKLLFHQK
Procedure, shortened: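 Reporter read-out: fluorescence intensity following 2 h room-temperature LiveBLAzer B/G FRET substrate loading. Prior step: GR-bla HeLa cells held 4 h, then treated 18 h at 37 C.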

[10] = target: Glucocorticoid receptor (Homo sapiens) (UniProt P04150); assay: qHTS assay to identify small molecule antagonists of the glucocorticoid receptor (GR) signaling pathway (AID 720692; active means well fitted inhibition curve with a large enough effect in the signal ratio in the repeat runs, not every such curve was filed as active; the % refers to the signal ratio; further: potency means the concentration at half of the fitted maximal effect)
Procedure, shortened: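 Dexamethasone (5 nM final) stimulated a stably integrated GRE-beta-lactamase reporter in HeLa cells during 18 h co-incubation with compounds; signal was quantified as fluorescence intensity of B/G FRET substrate after 2 h.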

Row | SMILES | outcome [1] | outcome [2] | outcome [3] | outcome [4] | outcome [5] | outcome [6] | outcome [7] | outcome [8] | outcome [9] | Potency [10]
1 | CN1C(=S)CN=C(c2ccccc2)c2cc(Cl)ccc21 | inactive | inactive | inactive | inactive | inactive | inactive | inactive | inactive | inactive | 12 µM (active)
2 | O=C(O)c1ccc2[nH]cc(CCCCN3CC=C(c4ccccc4)CC3)c2c1 | inactive | inactive | inactive | inactive | inactive | inactive | inactive | inactive | inactive | inactive
3 | CNC(=O)Oc1c(C(C)(C)C)cc(C)cc1C(C)(C)C | inactive | inactive | – | inactive | inactive | inactive | inactive | inactive | – | –
4 | CS(=O)(=O)c1cc(C(F)(F)F)ccc1C(=O)c1cnoc1C1CC1 | inactive | inactive | inactive | inactive | inactive | inactive | inactive | inactive | inactive | inactive
5 | N#Cc1ccncc1 | inactive | inactive | inactive | inactive | inactive | inactive | inactive | inactive | inactive | inactive
6 | CCOP(=S)(OCC)SCSc1ccc(Cl)cc1 | inactive | inactive | inactive | inactive | inactive | inactive | inactive | inactive | inactive | inactive
7 | Nc1cnn(-c2ccccc2)c(=O)c1Cl | inactive | inactive | inactive | inactive | inactive | inactive | inactive | inactive | inactive | inactive
8 | CC(C)NCC(O)c1ccc(N)c(C#N)c1 (centres undefined) | inactive | inactive | inactive | inactive | inactive | inactive | inactive | inactive | inactive | inactive
9 | Nc1cc2c3c(c1)C(c1ccccc1)=N[C@@H](NC(=O)c1cccnc1)C(=O)N3CC2 | inactive | inactive | inactive | inactive | inactive | inactive | inactive | inactive | inactive | inactive
10 | COc1cc(C[C@@H](C)N)c(OC)cc1C | inactive | inactive | inactive | inactive | inactive | inactive | inactive | inactive | inactive | inactive
11 | OCCBr | inactive | inactive | inactive | inactive | inactive | inactive | inactive | inactive | inactive | inactive
12 | N#CCCC#N | inactive | inactive | – | inactive | inactive | inactive | inactive | inactive | – | –
13 | CCS(=O)(=O)C(C)(C)S(=O)(=O)CC | inactive | inactive | inactive | inactive | inactive | inactive | inactive | inactive | inactive | inactive
14 | ClC(Cl)(Cl)C(Cl)(Cl)Cl | inactive | inactive | inactive | inactive | inactive | inactive | inactive | inactive | inactive | inactive
15 | COP(N)(=S)Oc1ccccc1C(=O)OC(C)C (centres undefined) | inactive | inactive | inactive | inactive | inactive | inactive | inactive | inactive | inactive | inactive
16 | Cc1cccc(C#N)c1 | inactive | inactive | inactive | inactive | inactive | inactive | inactive | inactive | inactive | inactive
17 | COC(=O)c1ccccc1S(=O)(=O)NC(=O)N(C)c1nc(C)nc(OC)n1 | inactive | inactive | inactive | inactive | inactive | inactive | inactive | inactive | inactive | inactive
18 | CC1(C)C(=O)NC(=O)NC1=O | inactive | inactive | inactive | inactive | inactive | inactive | inactive | inactive | inactive | inactive
19 | NC1=NC(=O)C(c2ccccc2)O1 (centres undefined) | inactive | inactive | inactive | inactive | inactive | inactive | inactive | inactive | inactive | inactive
20 | Clc1cccc(N2CCNCC2)c1 | inactive | inactive | inactive | inactive | inactive | inactive | inactive | inactive | inactive | inactive
21 | ClCCOCOCCCl | inactive | inactive | inactive | inactive | inactive | inactive | inactive | inactive | inactive | inactive
22 | C(CCOCC1CO1)COCC1CO1 (centres undefined) | inactive | inactive | inactive | inactive | inactive | inactive | inactive | inactive | inactive | inactive
23 | CCOP(=O)(N=C1SCCS1)OCC | inactive | inactive | inactive | inactive | inactive | inactive | inactive | inactive | inactive | inactive
